Several values for one entry are separate records, joined by “and”; a condition that tells them apart may be missing. Identical values can stand only once. Screen size: about 5,500 compounds; about 2,000 (36%) were called active. Another 18% or so got no clear call; they are omitted. Rule as the data show it: active = normalized growth mostly below about 0.91 (no sharp cut-off); inconclusive = no clear call, values can overlap the other calls; inactive = mostly above about 0.92. The list shows a part of the results.
Assay: chemical genetic growth profiling, strain panel (AID 1159580);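 also: tested at 20 µM; growth read once vehicle control cultures reached saturation at 30 °C; 1 = growth at the plate median or of vehicle wells; lower values mean less growth of the strain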
Conditions: S. cerevisiae deletion strains, growth OD

Measured: normalized growth

COC(=O)C[C@H]1C(C)(C)C(=O)[C@@H]2CC3=C(CC[C@]4(C)C3=CC(=O)O[C@H]4c3ccoc3)[C@@]1(C)C2=O
inactive: locus YAL021C, strain ccr4, active compounds read low 1.02 | locus YAL026C, strain drs2, active compounds read low 0.985 | locus YAL030W, strain snc1, active compounds read low 0.979 | locus YBL061C, strain skt5, active compounds read low 0.986 | locus YBR009C, strain hhf1, active compounds read low 0.983 | locus YBR021W, strain FUR4, active compounds read low 0.992 | locus YBR023C, strain chs3, active compounds read low 0.976 | locus YBR171W, strain sec66, active compounds read low 0.947 | locus YBR229C, strain ROT2, active compounds read low 1 | locus YBR231C, strain swc5, active compounds read low 0.968 | locus YBR279W, strain paf1, active compounds read low 0.988 | locus YCL011C, strain gbp2, active compounds read low 0.953 | locus YCL016C, strain dcc1, active compounds read low 0.993 | locus YCL029C, strain bik1, active compounds read low 1.02 | locus YCL061C, strain MRC1, active compounds read low 1 | locus YCL069W, strain vba3, active compounds read low 0.958 | locus YCR088W, strain abp1, active compounds read low 0.96 | locus YDL005C, strain med2, active compounds read low 0.966 | locus YDL035C, strain GPR1, active compounds read low 0.996 | locus YDL040C, strain nat1, active compounds read low 0.966 | locus YDL074C, strain BRE1, active compounds read low 1 | locus YDL101C, strain DUN1, active compounds read low 1 | locus YDL134C, strain PPH21, active compounds read low 1 | locus YDL185W, strain tfp1, active compounds read low 1.01 | locus YDL192W, strain arf1, active compounds read low 1.02 | locus YDR001C, strain nth1, active compounds read low 0.979 | locus YDR069C, strain doa4, active compounds read low 0.961 | locus YDR101C, strain arx1, active compounds read low 1.01 | locus YDR137W, strain rgp1, active compounds read low 1 | locus YDR159W, strain sac3, active compounds read low 0.962 | locus YDR162C, strain NBP2, active compounds read low 1.01 | locus YDR195W, strain ref2 0.956 | locus YDR297W, strain sur2, active compounds read low 0.977 | locus YDR318W, strain mcm21, active compounds read low 1.02 | locus YDR334W, strain swr1, active compounds read low 0.961 | locus YDR335W, strain msn5, active compounds read low 0.968 | locus YDR388W, active compounds read low 1.01 | locus YDR392W, strain spt3, active compounds read low 0.96 | locus YDR502C, strain sam2, active compounds read low 1 | locus YEL003W, strain gim4, active compounds read low 0.973 | locus YEL037C, strain rad23, active compounds read low 0.962 | locus YEL061C, strain CIN8 (second series), active compounds read low 0.958 | locus YEL061C, strain CIN8, active compounds read low 0.999 | locus YER015W, strain faa2, active compounds read low 0.985 | locus YER016W, strain bim1, active compounds read low 0.971 | locus YER110C, active compounds read low 1.02 | locus YER111C, strain swi4, active compounds read low 0.953 | locus YER155C, strain BEM2 (second series), active compounds read low 0.988 | locus YER155C, strain BEM2, active compounds read low 1 | locus YER167W, strain BCK2, active compounds read low 1.01 | locus YFR010W, strain ubp6, active compounds read low 0.961 | locus YGL078C, strain dbp3, active compounds read low 1.03 | locus YGL086W, strain mad1, active compounds read low 1 | locus YGL167C, strain pmr1, active compounds read low 0.988 | locus YGL173C, strain kem1, active compounds read low 0.975 | locus YGL227W, strain vid30, active compounds read low 0.976 | locus YGL240W, strain doc1, active compounds read low 0.954 | locus YGL248W, strain PDE1, active compounds read low 1.01 | locus YGL253W, strain hxk2, active compounds read low 0.951 | locus YGR135W, strain pre9, active compounds read low 1.01 | locus YGR229C, strain SMI1, active compounds read low 1.01 | locus YGR252W, strain gcn5, active compounds read low 1 | locus YHR013C, strain ard1, active compounds read low 0.981 | locus YHR027C, strain rpn1, active compounds read low 0.994 | locus YHR030C, strain SLT2, active compounds read low 0.985 | locus YHR079C, strain IRE1 (second series), active compounds read low 1.02 | locus YHR079C, strain IRE1, active compounds read low 0.974 | locus YHR094C, strain hxt1, active compounds read low 1.01 | locus YHR129C, strain ARP1, active compounds read low 0.998 | locus YHR142W, strain chs7, active compounds read low 0.965 | locus YHR200W, strain rpn10, active compounds read low 0.996 | locus YIL066C, strain RNR3, active compounds read low 0.999 | locus YIL073C, strain SPO22, active compounds read low 1.09 | locus YIL125W, strain kgd1, active compounds read low 1.01 | locus YIR030C, strain dcg1, active compounds read low 1.02 | locus YJL092W, strain hpr5, active compounds read low 0.964 | locus YJL095W, strain BCK1 (second series), active compounds read low 0.99 | locus YJL095W, strain BCK1, active compounds read low 1.01 and 0.983 | locus YJL115W, strain asf1, active compounds read low 0.97 | locus YJL129C, strain trk1, active compounds read low 0.959 | locus YJL134W, strain LCB3, active compounds read low 1 | locus YJL154C, strain vps35, active compounds read low 0.966 | locus YJL164C, strain tpk1, active compounds read low 0.994 | locus YJL166W, strain qcr8, active compounds read low 0.973
